Assay results from PubChem BioAssay (NCATS).
Inconclusive results are not listed. The source made the active and inactive calls. Calls come from the whole dose curve; as a rule, active = well fitted cell-killing curve with a large enough effect; inconclusive = small, poorly fitted or top-dose-only effect, or effect the other way; inactive = no such curve, though single readings can be large or run the other way.

Assay: Quantitative High-Throughput drug screen in 47 multiple myeloma cell lines against the NCATS MIPE library collection: MM1R_ATCC cell viability assay (AID 1918981); note: nearly all actives have a fitted effect of over 35% in size
Settings: MM1R multiple myeloma cells, CellTiter-Glo viability, 48 h; series mostly up to 45.8 µM
In short: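 ATP-based CellTiter-Glo luminescence after 48 h drug exposure (37 °C, 5% CO2) of 500 myeloma cells per well. DMSO-only wells set 100% viability, media-only wells 0%; MIPE 4.0 library added by pin tool.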
Potency is the fitted concentration of half-maximal effect.

| SMILES | Potency |
| --- | --- |
| COc1ccc(-n2nc(C(N)=O)c3c2C(=O)N(c2ccc(N4CCCCC4=O)cc2)CC3)cc1 | inactive |
| CNc1nccc(-c2cccnc2Oc2cc(C(=O)Nc3cccc(C(F)(F)F)c3)ccc2C)n1 | 20.9 µM (active) |
| COc1cccc(-c2ccc(NC(=O)C3=C(C(=O)O)CCC3)c(F)c2)c1 | 23.5 µM (active) |
| CCNC(=O)Nc1ccc2ncc(Nc3ccc(C)cc3)nc2n1 | 18.7 µM (active) |
| CCCCCCCCCC(=O)N[C@@H](Cc1c[nH]c2ccccc12)C(=O)N[C@H](CC(N)=O)C(=O)N[C@@H](CC(=O)O)C(=O)N[C@@H]1C(=O)NCC(=O)N[C@@H](CCCN)C(=O)N[C@@H](CC(=O)O)C(=O)N[C@H](C)C(=O)N[C@@H](CC(=O)O)C(=O)NCC(=O)N[C@H](CO)C(=O)N[C@@H]([C@@H](C)CC(=O)O)C(=O)N[C@@H](CC(=O)c2ccccc2N)C(=O)O[C@@H]1C | inactive |
| CC1(C)O[C@@H]2C[C@@H]3[C@H]4C[C@@H](F)C5=CC(=O)C=C[C@]5(C)[C@@]4(F)[C@@H](O)C[C@]3(C)[C@]2(C(=O)CO)O1 | inactive |
| CS(=O)(=O)c1ccc(-c2cnc(N)c(C(=O)Nc3ccccc3)n2)cc1 | 5.26 µM (active) |
| COc1ccc(CC2SC(=O)NC2=O)cc1C(=O)NCc1ccc(C(F)(F)F)cc1 (stereo unspecified) | inactive |
| Cc1ccc(CN2CCNCC2)cc1NC(=O)CNc1ccc(F)c(F)c1 | 26.4 µM (active) |
| NC(=O)c1c(OCc2c(F)cc(Br)cc2F)nsc1NC(=O)NCCCCN1CCCC1 | 20.9 µM (active) |
| CCN(CC)CCCCNc1ncc2cc(-c3cc(OC)cc(OC)c3)c(NC(=O)NC(C)(C)C)nc2n1 | 23.5 µM (active) |
